Consider 14 compounds from PubChem BioAssay (NCATS).

The structures appear in SMILES notation. “And” between values parts separate entries of the source, which are not always exact repeats. Identical values can stand only once. Inconclusive results are not listed. The source made the active and inactive calls. The call rests on the fitted dose curve.

The first test in a line: qHTS Assay for Lipid Storage Modulators (AID 1519). On activity change, negative = inhibition: on the % scale 0 is the no-effect control and ±100 the full control effect. To be noted: Drosophila S3 cells, BODIPY lipid droplet/cell ratio, laser cytometry; at 25.7 µM (top of the series); cells loaded with oleic acid. In outline: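 Cells seeded at 5,000 per well were treated with compounds over a concentration series and loaded with oleic acid (400 uM, as added). Lipid droplet fluorescence (488 nm excitation, 500-530 nm channel) was read by laser-scanning cytometry and normalized to 20 uM Triacsin C.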
As to `COc1ccc2c(c1OC)C(=O)OC2[C@H]1c2c(cc3c(c2OC)OCO3)CCN1C` (stereo partly drawn), the activity change, negative = inhibition is 0.244% (inactive).

Turning to `CN(C)CC[C@H](c1ccc(Cl)cc1)c1ccccn1`, the activity change, negative = inhibition was -0.988% (inactive).

Regarding `Nc1nc2c(c(=O)[nH]1)N(C=O)[C@H](CNc1ccc(C(=O)N[C@@H](CCC(=O)O)C(=O)O)cc1)CN2`, the activity change, negative = inhibition is -2.58% (inactive).

For `c1coc(CNc2ncnc3nc[nH]c23)c1`, the activity change, negative = inhibition is 1.26% (inactive).

Consider `COc1ccc([C@@H]2CNC(=O)C2)cc1OC1CCCC1`, for which the activity change, negative = inhibition is -2.44% (inactive).

The same test, now with this note: Drosophila S3 cells, BODIPY lipid droplet/cell ratio, laser cytometry; at 57.5 µM (top of the series); cells loaded with oleic acid.
With `COc1cc2c(cc1O)CCC1C2CC[C@@]2(C)C1CC[C@@H]2O` (stereo partly drawn), the activity change, negative = inhibition was -1.86% (inactive).

`Cc1ccc(O)c(C(CCN(C(C)C)C(C)C)c2ccccc2)c1` (stereo not drawn): the activity change, negative = inhibition is 7.57% (inactive).

In the case of `Cc1cc(O)c2c(c1)C(=O)c1cccc(O)c1C2=O`, the activity change, negative = inhibition was 5.96% (inactive) and -4.1% (inactive).

`OCC(O)C(O)C(O)CO` (stereo not drawn): the activity change, negative = inhibition is -0.297% (inactive) and 2.14% (inactive).

As for `CC(Cc1ccc(O)c(O)c1)(NN)C(=O)O` (stereo not drawn), the activity change, negative = inhibition is 4.17% (inactive).

On to `Oc1cc2c(cc1O)C1c3ccc(O)c(O)c3OCC1(O)C2` (stereo not drawn), for which the activity change, negative = inhibition was 6.13% (inactive).

As for `CN(N=O)C(=O)N[C@H]1C(O)OC(CO)[C@@H](O)[C@H]1O` (stereo partly drawn), the activity change, negative = inhibition is -2.09% (inactive).

On to `c1coc(CNc2ncnc3nc[nH]c23)c1`, for which the activity change, negative = inhibition was 6.17% (inactive).

Regarding `C[C@@]12C(=O)OC(=O)[C@@]1(C)C1CCC2O1`, the activity change, negative = inhibition is -13.3% (inactive).

In the case of `O=c1c(O)c(-c2ccc(O)c(O)c2)oc2cc(O)ccc12`, the activity change, negative = inhibition is 4.11% (inactive).

The same test, now with this note: Drosophila S3 cells, BODIPY lipid droplet/cell ratio, laser cytometry; measured here: cell count channel max response; cells loaded with oleic acid.
Turning to `COc1cc2c(cc1O)CCC1C2CC[C@@]2(C)C1CC[C@@H]2O` (stereo partly drawn), the max response amounted to 18.4%.

As for `COc1ccc2c(c1OC)C(=O)OC2[C@H]1c2c(cc3c(c2OC)OCO3)CCN1C` (stereo partly drawn), the max response was -11.8%.

On to `Cc1ccc(O)c(C(CCN(C(C)C)C(C)C)c2ccccc2)c1` (stereo not drawn), for which the max response amounted to 3.1%.

Turning to `Cc1cc(O)c2c(c1)C(=O)c1cccc(O)c1C2=O`, the max response was 3.86% and 2.84%.

Turning to `OCC(O)C(O)C(O)CO` (stereo not drawn), the max response is 13.1% and 19.4%.

Turning to `CN(C)CC[C@H](c1ccc(Cl)cc1)c1ccccn1`, the max response was 4.39%.

Turning to `CC(Cc1ccc(O)c(O)c1)(NN)C(=O)O` (stereo not drawn), the max response came out at 0.886%.

For `Oc1cc2c(cc1O)C1c3ccc(O)c(O)c3OCC1(O)C2` (stereo not drawn), the max response was -4.57%.

As for `CN(N=O)C(=O)N[C@H]1C(O)OC(CO)[C@@H](O)[C@H]1O` (stereo partly drawn), the max response was 10.4%.

As for `Nc1nc2c(c(=O)[nH]1)N(C=O)[C@H](CNc1ccc(C(=O)N[C@@H](CCC(=O)O)C(=O)O)cc1)CN2`, the max response is -9.43%.

For `c1coc(CNc2ncnc3nc[nH]c23)c1`, the max response is -19.4% and 15.6%.

Regarding `C[C@@]12C(=O)OC(=O)[C@@]1(C)C1CCC2O1`, the max response was -9.65%.

For the compound `COc1ccc([C@@H]2CNC(=O)C2)cc1OC1CCCC1`, the max response is -4.18%.

Turning to `O=c1c(O)c(-c2ccc(O)c(O)c2)oc2cc(O)ccc12`, the max response is -27.3%.

Staying with this test, now noted: Drosophila S3 cells, BODIPY lipid droplet/cell ratio, laser cytometry; measured here: lipid channel max response; cells loaded with oleic acid.
`COc1cc2c(cc1O)CCC1C2CC[C@@]2(C)C1CC[C@@H]2O` (stereo partly drawn): the max response amounted to 18.6%.

For `COc1ccc2c(c1OC)C(=O)OC2[C@H]1c2c(cc3c(c2OC)OCO3)CCN1C` (stereo partly drawn), the max response is -9.72%.

In the case of `Cc1ccc(O)c(C(CCN(C(C)C)C(C)C)c2ccccc2)c1` (stereo not drawn), the max response was determined as 8.45%.

Turning to `Cc1cc(O)c2c(c1)C(=O)c1cccc(O)c1C2=O`, the max response is 13.4% and 1.16%.

In the case of `OCC(O)C(O)C(O)CO` (stereo not drawn), the max response is 16.9% and 22.3%.

For the compound `CN(C)CC[C@H](c1ccc(Cl)cc1)c1ccccn1`, the max response stood at 4.57%.

In the case of `CC(Cc1ccc(O)c(O)c1)(NN)C(=O)O` (stereo not drawn), the max response was 8.76%.

`Oc1cc2c(cc1O)C1c3ccc(O)c(O)c3OCC1(O)C2` (stereo not drawn): the max response stood at 5.65%.

Consider `CN(N=O)C(=O)N[C@H]1C(O)OC(CO)[C@@H](O)[C@H]1O` (stereo partly drawn), for which the max response is 8.35%.

On to `Nc1nc2c(c(=O)[nH]1)N(C=O)[C@H](CNc1ccc(C(=O)N[C@@H](CCC(=O)O)C(=O)O)cc1)CN2`, for which the max response was -11.6%.

With `c1coc(CNc2ncnc3nc[nH]c23)c1`, the max response was -19.1% and 25.8%.

On to `C[C@@]12C(=O)OC(=O)[C@@]1(C)C1CCC2O1`, for which the max response is -21.9%.

Regarding `COc1ccc([C@@H]2CNC(=O)C2)cc1OC1CCCC1`, the max response is -7.27%.

Regarding `O=c1c(O)c(-c2ccc(O)c(O)c2)oc2cc(O)ccc12`, the max response was -24.1%.
